Screening results from PubChem.
Sampled rows, rich in hits. Any-hit rate of the full collection: about 2.2%.
APP 5UTR inh – APP translation inhibition; SH-SY5Y APP 5'UTR-luciferase reporter, luminescence; inhibition, % at 2 µM; 190,000 tested, 0.82% active; AID 1285;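 active = inhibition above a set limit, derived from the sample mean plus 3 SD, cut at about 45% in these data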
IEC-6 cytotox – counter-screen for KLF5 inhibitors: cytotoxicity in IEC-6 cells | IEC-6 cytotoxicity, luminescence viability | inhibition, % at 5 µM | 290,000 tested, 0.78% active; in the data active = inhibition above about 22%;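 note: 0% = plate median of test compound wells and 100% = cytotoxic reference compound wells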
BaF3 tox – counter-screen for JAK2V617F inhibitors: parental Ba/F3 viability inhibitors. inhibition, % at 5.6 µM. CellTiter-Glo ATP luminescence. AID 1486. 220,000 tested, 1.1% active;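 active = inhibition above a per-campaign cutoff, the mean inhibition of all tested compounds plus 3 SD, cut at about 27% in these data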;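 note: 0% = DMSO wells and 100% = JAK Inhibitor I control wells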
KLF5 inh – kruppel-like factor 5 inhibition; AID 1700; inhibition, % at 5 µM; 290,000 tested, 0.23% active; DLD-1 KLF5 promoter-luciferase reporter, luminescence;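 active = inhibition above a per-plate limit of that plate's mean compound inhibition plus 3 SD, cut at about 60% in these data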;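 note: 0% = DMSO wells and 100% = LY294002 at 200 µM; higher means less KLF5 promoter-driven luciferase light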
aSyn 5UTR inh – 5' untranslated region of α-synuclein, MLPCN primary screen; alpha-synuclein 5'UTR reporter, inhibitor activity; 300,000 tested, 0.82% active; inhibition, % (tested at 7.5 µM); in the data active = inhibition above about 60%;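 note: H4 neuroglioblastoma cells stably carrying SNCA 5'UTR luciferase fusion; 0% = DMSO wells and 100% = positive control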
Ba/F3 V617F tox – loss of viability in JAK2V617F-driven Ba/F3 cells | Ba/F3 EpoR-JAK2V617F viability, ATP luminescence | inhibition, % at 5.6 µM | 220,000 tested, 1.1% active | AID 1446;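 active = inhibition above the campaign mean plus 3 SD over all tested compounds, cut at about 24% in these data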;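 note: cytokine-independent growth of Ba/F3 cells driven by EpoR plus mutant JAK2; 0% = DMSO-treated cells and 100% = JAK inhibitor I control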
Numbers without * were called inactive.

How did COc1ccccc1C(=O)NCC(=O)N/N=C/c1ccc([N+](=O)[O-])cc1 do in these assays?
APP 5UTR inh: 4.6; IEC-6 cytotox: -0.8; BaF3 tox: 47.7*; KLF5 inh: -4.2; aSyn 5UTR inh: 3.2; Ba/F3 V617F tox: -0.6

How did CCOC(=O)c1ccc2c(c1)n(CC)c(/C=C/N(C)c1ccccc1)[n+]2CC do in these assays?
APP 5UTR inh: 4.5; IEC-6 cytotox: -1.5; BaF3 tox: 66.1*; KLF5 inh: -24.3; aSyn 5UTR inh: 8.9; Ba/F3 V617F tox: 72.9*

Results for OC(COCc1ccco1)CN1CCN(C(c2ccccc2)c2ccccc2)CC1 (centres undefined) ?
APP 5UTR inh: -16.7; IEC-6 cytotox: 6.8; BaF3 tox: 4.1; KLF5 inh: -31.0; aSyn 5UTR inh: 3.3; Ba/F3 V617F tox: 2.5

What do the screens show for `O=[N+]([O-])c1ccc(/C=N\NS(=O)(=O)c2ccc(F)cc2)o1`?
IEC-6 cytotox: -3.9; KLF5 inh: -15.1; aSyn 5UTR inh: -9.1

What do the screens show for `O=[N+]([O-])c1ccc(-c2nc(C(Cl)Cl)c3ccccc3n2)cc1`?
IEC-6 cytotox: 19.2; BaF3 tox: 1.2; KLF5 inh: -12.4; aSyn 5UTR inh: 128.7*; Ba/F3 V617F tox: -0.5

What do the screens show for `O=C1C(=O)N(Cc2ccncc2)C(c2ccccc2F)/C1=C(\O)c1ccc2c(c1)OCCO2` (centres undefined)?
IEC-6 cytotox: -2.2; KLF5 inh: -24.1; aSyn 5UTR inh: 1.3

Results for O=C(Cc1ccc(F)cc1)Nc1ccc(Cl)cn1 ?
IEC-6 cytotox: 5.1; KLF5 inh: -79.7; aSyn 5UTR inh: -46.0

Results for Cn1c(/C=C/c2ccccc2)nc2ccccc21 ?
APP 5UTR inh: -65.0; IEC-6 cytotox: 6.0; BaF3 tox: 7.8; KLF5 inh: -57.7; aSyn 5UTR inh: 38.5; Ba/F3 V617F tox: 2.0

How did CC(=O)NC1C(OC(=O)/C=C/c2ccccc2)OC(COC(C)=O)C(OC(C)=O)C1OC(C)=O (centres undefined) do in these assays?
IEC-6 cytotox: 2.1; KLF5 inh: -9.2; aSyn 5UTR inh: -16.6

What do the screens show for `S=C(Nc1ccccc1)N1CCCN1c1ccccc1`?
IEC-6 cytotox: 0.2; BaF3 tox: 30.5*; KLF5 inh: -35.8; aSyn 5UTR inh: -8.9; Ba/F3 V617F tox: 24.1*

How did N/C(=N\OC(=O)c1ccccc1[N+](=O)[O-])c1ccccn1 do in these assays?
APP 5UTR inh: -103.6; IEC-6 cytotox: 4.9; BaF3 tox: 36.8*; KLF5 inh: -133.3; aSyn 5UTR inh: -103.8; Ba/F3 V617F tox: 0.2

What do the screens show for `CSc1nc2ccccc2n1Cc1c(Cl)cccc1Cl`?
APP 5UTR inh: -13.4; IEC-6 cytotox: -3.0; BaF3 tox: 29.6*; KLF5 inh: -33.9; aSyn 5UTR inh: 11.3; Ba/F3 V617F tox: 20.4

What do the screens show for `O=C(c1c[nH]c(C(=O)N2CCN(c3ccccc3F)CC2)c1)c1cccc(Cl)c1Cl`?
APP 5UTR inh: 56.7*; IEC-6 cytotox: -3.7; BaF3 tox: 11.7; KLF5 inh: -17.1; aSyn 5UTR inh: 43.1; Ba/F3 V617F tox: 1.4

Results for CC1CC(=O)NN=C1c1ccc(N(C)C)c([N+](=O)[O-])c1 (centres undefined) ?
APP 5UTR inh: 8.1; IEC-6 cytotox: -3.5; BaF3 tox: 3.4; KLF5 inh: -25.2; aSyn 5UTR inh: 47.5; Ba/F3 V617F tox: 0.2

Results for COC(=O)/C(=C\Nc1ccc(Oc2ccc(F)cc2F)nc1)NC(=O)c1ccccc1 ?
IEC-6 cytotox: 2.4; BaF3 tox: 36.2*; KLF5 inh: -11.6; aSyn 5UTR inh: -1.1; Ba/F3 V617F tox: 0.0

Results for CCN(CC)CCNC(=O)c1ccc(Cl)c(S(=O)(=O)Nc2ccc(Cl)cc2)c1 ?
APP 5UTR inh: 59.9*; IEC-6 cytotox: 0.9; BaF3 tox: 7.2; KLF5 inh: -10.3; aSyn 5UTR inh: 10.5; Ba/F3 V617F tox: 2.1

How did N#Cc1c(NC(=O)c2ccccc2)sc2c1CCC2 do in these assays?
APP 5UTR inh: -109.3; IEC-6 cytotox: 13.6; BaF3 tox: 27.8*; KLF5 inh: -147.7; aSyn 5UTR inh: -287.9; Ba/F3 V617F tox: 37.2*

What do the screens show for `Cc1ccc(S(=O)(=O)Cc2nnnn2-c2ccccc2)cc1`?
IEC-6 cytotox: -4.0; KLF5 inh: -28.7; aSyn 5UTR inh: -15.2

What do the screens show for `CCCc1n(CC)c2ccccc2[n+]1CC(O)COC1CCCCC1` (centres undefined)?
APP 5UTR inh: 4.1; IEC-6 cytotox: 2.1; BaF3 tox: 49.9*; KLF5 inh: 20.8; aSyn 5UTR inh: 25.4; Ba/F3 V617F tox: 32.9*

What do the screens show for `CCC(C)NC(=S)Nc1ccccc1` (centres undefined)?
IEC-6 cytotox: -0.1; BaF3 tox: -2.4; KLF5 inh: -16.0; aSyn 5UTR inh: 18.3; Ba/F3 V617F tox: 2.2

How did COc1ccnc(-n2cccc2/C=N/O)c1C#N do in these assays?
APP 5UTR inh: -11.5; IEC-6 cytotox: -8.4; BaF3 tox: 2.8; KLF5 inh: -18.5; aSyn 5UTR inh: 10.7; Ba/F3 V617F tox: -1.1

Results for N#Cc1c(NC(=O)CSc2nc(N)cc(=O)[nH]2)sc2c1CCCCCC2 ?
APP 5UTR inh: 0.8; IEC-6 cytotox: 3.6; BaF3 tox: 5.3; KLF5 inh: -14.9; aSyn 5UTR inh: 14.5; Ba/F3 V617F tox: -0.3

What do the screens show for `COc1ccccc1OCCSc1nc2ccccc2c(=O)[nH]1`?
APP 5UTR inh: -12.1; IEC-6 cytotox: 2.6; BaF3 tox: 95.4*; KLF5 inh: -36.0; aSyn 5UTR inh: -3.7; Ba/F3 V617F tox: 1.4

Results for Cc1cc(C)c2c(c1)/C(=N\N=c1\sc3ccccc3n1C)C(=O)N2 ?
IEC-6 cytotox: 0.6; BaF3 tox: 39.3*; KLF5 inh: -17.2; aSyn 5UTR inh: -106.7; Ba/F3 V617F tox: 1.1

How did CCOC(=O)c1c(C)[nH]c(C(=O)OCC(=O)Nc2cc(C)ccc2OC)c1C do in these assays?
APP 5UTR inh: -14.4; IEC-6 cytotox: 1.2; BaF3 tox: 0.0; KLF5 inh: -3.6; aSyn 5UTR inh: 7.7; Ba/F3 V617F tox: -4.8

Results for Cc1ccc(C(=O)Nc2ncc(C)s2)o1 ?
APP 5UTR inh: -29.8; IEC-6 cytotox: 5.3; BaF3 tox: 7.8; KLF5 inh: -177.3; aSyn 5UTR inh: -119.0; Ba/F3 V617F tox: 2.9

How did Cc1ccc(C(=O)Nc2ncc(Cc3ccc(F)cc3)s2)o1 do in these assays?
APP 5UTR inh: -133.7; IEC-6 cytotox: 45.4*; BaF3 tox: 71.3*; KLF5 inh: -107.3; aSyn 5UTR inh: -106.5; Ba/F3 V617F tox: 79.7*

How did CCC(Oc1ccccc1C)C(=O)N1CCCN(C)CC1 (centres undefined) do in these assays?
IEC-6 cytotox: 1.9; KLF5 inh: -35.1; aSyn 5UTR inh: -0.8

What do the screens show for `CCC[N+]1(CC#CCC(c2ccccc2)c2ccccc2)CCCCC1`?
IEC-6 cytotox: 14.9; KLF5 inh: 23.3; aSyn 5UTR inh: 2.9

Results for COc1ccc(CNS(=O)(=O)c2cc(CN3C(=O)c4cccnc4C3=O)ccc2OC)cc1 ?
IEC-6 cytotox: -9.4; KLF5 inh: -45.2; aSyn 5UTR inh: 13.4

What do the screens show for `COc1ccc2cc(-c3cc(C(=O)O)c4ccccc4n3)ccc2c1`?
APP 5UTR inh: -84.2; IEC-6 cytotox: 3.4; BaF3 tox: 15.0; KLF5 inh: 41.3; aSyn 5UTR inh: 77.7*; Ba/F3 V617F tox: 12.8

What do the screens show for `C=CCSc1nc2c(cnn2-c2ccccc2)c(=O)n1N`?
IEC-6 cytotox: -0.1; BaF3 tox: 0.3; KLF5 inh: -149.8; aSyn 5UTR inh: 74.2*; Ba/F3 V617F tox: 1.5
